Test results taken from PubChem BioAssay (NCI).
This is part of a sample that, as a whole, favours compounds with a hit. Of some 79,000 tested, about 15% had one in any assay. Calls of active or inactive are those of the source. Cut-off read from the data, not from the text of the source: active = growth inhibition above about 70%; inactive = the rest.

What was measured:
[1] = NCI Yeast Anticancer Drug Screen. Data for the wt1 strain (AID 149);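 note: 0% = growth of vehicle-treated wt1 cultures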; settings: S. cerevisiae wt1 strain (SPY 50644) growth inhibition, active compounds read high
Method in brief: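 wt1 strain grown with compound or vehicle; inhibition taken from the growth difference.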

[2] = NCI Yeast Anticancer Drug Screen. Data for the rad50EPP+ strain (AID 151);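 note: 0% = growth of vehicle-treated control cultures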; settings: S. cerevisiae rad50 mutant strain, active compounds read high
Method in brief: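 Measured: growth inhibition of rad50EPP+ yeast. Reference: vehicle-treated controls. Screen uses strains with defined genetic alterations in DNA damage repair or cell cycle control.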

[3] = NCI Yeast Anticancer Drug Screen. Data for the mgt1 strain (AID 153); settings: S. cerevisiae mgt1 mutant growth inhibition, active compounds read high
Method in brief: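 Compounds were applied to mgt1 mutant yeast, and growth was then compared against vehicle-treated control cultures to give percent inhibition.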

[4] = NCI Yeast Anticancer Drug Screen. Data for the rad50 strain (AID 155);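 note: 0% = growth of vehicle-only cultures of the same strain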; settings: S. cerevisiae rad50 strain growth inhibition, active compounds read high
Method in brief: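 DNA repair mutant yeast, compound exposure, growth read-out; inhibition is taken relative to vehicle.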

[5] = NCI Yeast Anticancer Drug Screen. Data for the mec2-1 strain (AID 157); settings: S. cerevisiae mec2-1 strain, active compounds read high
Method in brief: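 Compounds were applied to mec2-1 yeast cells. Their growth was then compared with that of vehicle-treated cultures to give growth inhibition.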

[6] = NCI Yeast Anticancer Drug Screen. Data for the rad14 strain (AID 159);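 note: 0% = growth of vehicle-treated control cultures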; settings: S. cerevisiae rad14 strain growth inhibition, active compounds read high
Method in brief: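 DNA repair-defective yeast, compound-exposed; % growth inhibition derived by comparison with vehicle-treated controls.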

[7] = NCI Yeast Anticancer Drug Screen. Data for the sgs1 mgt1 strain (AID 161);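 note: 0% = growth of cultures given vehicle only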; settings: S. cerevisiae sgs1 mgt1 strain, active compounds read high
Method in brief: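 This yeast growth screen uses a strain with defined DNA-repair lesions; compound-treated growth is compared with vehicle-treated growth.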

[8] = NCI Yeast Anticancer Drug Screen. Data for the CLN2oe strain (AID 163);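 note: 0% = growth of vehicle-only control cultures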; settings: S. cerevisiae CLN2oe strain, active compounds read high
Method in brief: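 Cells of an engineered yeast line with disturbed cell-cycle regulation are treated with compound. Inhibition of growth is then calculated relative to the vehicle-treated reference.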

[9] = NCI Yeast Anticancer Drug Screen. Data for the cln2 rad14 strain (AID 165);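 note: 0% = growth equal to vehicle treated cultures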; settings: S. cerevisiae cln2 rad14 strain, active compounds read high
Method in brief: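 Strain: cln2 rad14 yeast, altered in cell cycle control and DNA damage repair. Read-out: growth inhibition vs vehicle.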

[10] = NCI Yeast Anticancer Drug Screen. Data for the bub3 strain (AID 167); settings: S. cerevisiae bub3 mutant strain, active compounds read high
Method in brief: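 In this screen, a yeast mutant lacking normal mitotic checkpoint function is challenged with compound. Relative growth versus vehicle gives the inhibition value.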

[11] = NCI Yeast Anticancer Drug Screen. Data for the wt2 strain (AID 169);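 note: 0% = growth of vehicle-treated yeast cultures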; settings: S. cerevisiae wt2 strain growth inhibition, active compounds read high
Method in brief: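 Growth of compound-treated yeast is measured and expressed as inhibition relative to vehicle-only controls.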

[12] = NCI Yeast Anticancer Drug Screen. Data for the mlh1 rad18 strain (AID 175); settings: S. cerevisiae mlh1 rad18 strain growth inhibition, active compounds read high
Method in brief: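 A repair-deficient yeast strain is exposed to test compound, and growth is scored relative to vehicle-treated controls.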

[13] = NCI Yeast Anticancer Drug Screen. Data for the rad18 strain (AID 177); settings: S. cerevisiae rad18 mutant growth inhibition, active compounds read high
Method in brief: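 DNA-repair-defective yeast; compound treatment; growth inhibition scored against vehicle.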

[14] = NCI Yeast Anticancer Drug Screen. Data for the mlh1 strain (AID 171);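 note: 0% = growth of vehicle-treated control cultures of the same strain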; settings: S. cerevisiae mlh1 strain growth inhibition, active compounds read high
Method in brief: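 Test agents were incubated with yeast bearing a defined DNA damage repair or cell cycle control alteration; values are growth inhibition normalised to vehicle-treated cultures.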

[15] = NCI Yeast Anticancer Drug Screen. Data for the sgs1 strain (AID 173);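 note: 0% = growth of vehicle-only control cultures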; settings: S. cerevisiae sgs1 mutant, active compounds read high
Method in brief: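 Strain with an altered DNA repair or cell cycle pathway exposed to compound. Growth then measured. Value = inhibition versus vehicle control.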

[16] = NCI Yeast Anticancer Drug Screen. Data for the rad52 strain (AID 147);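 note: 0% = growth of vehicle-treated control cultures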; settings: S. cerevisiae rad52 mutant growth inhibition, active compounds read high
Method in brief: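 Growth of repair-deficient yeast cells was compared between compound-treated and vehicle-treated cultures to give percent inhibition.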

[17] = at 5.0 µM (retest, dose inferred, filed as 0.5)
[18] = at 50.0 µM (retest, dose inferred, filed as 5.0)

Measured: growth inhibition

CC(C)(C)C1=CC(=CC=C2C=CN(CCCCCCCCCCCO)C=C2)C=C(C(C)(C)C)C1=O
inactive: [1]; at 1.2 µM -6% | [1]; at 3.7 µM 46% | [2]; at 1.2 µM -3% | [2]; at 3.7 µM -3% | [2]; at 11.0 µM -2% | [3]; at 1.2 µM -4% | [3]; at 3.7 µM -4% | [4]; at 1.2 µM -3% | [4]; at 3.7 µM 48% | [5]; at 1.2 µM -3% | [6]; at 1.2 µM -4% | [6]; at 3.7 µM 23% | [8]; at 1.2 µM -8% | [8]; at 3.7 µM 10% | [10]; at 1.2 µM -2% | [10]; at 3.7 µM 57% | [11]; at 1.2 µM -4% | [11]; at 3.7 µM 4% | [13]; at 1.2 µM -4% | [13]; at 3.7 µM 68%
active: [1]; at 11.0 µM 99% | [1]; at 33.0 µM 99% | [1]; at 100.0 µM 99% | [2]; at 33.0 µM 82% | [2]; at 100.0 µM 95% | [3]; at 11.0 µM 99% | [3]; at 33.0 µM 100% | [3]; at 100.0 µM 99% | [4]; [17] 86% | [4]; at 11.0 µM 99% | [4]; at 33.0 µM 98% | [4]; [18] 95% | [4]; at 50.0 µM 99.2% | [4]; at 100.0 µM 98% | [5]; at 3.7 µM 99% | [5]; [17] 99% | [5]; at 11.0 µM 99% | [5]; at 33.0 µM 99% | [5]; [18] 99% | [5]; at 50.0 µM 98.7% | [5]; at 100.0 µM 98% | [6]; at 11.0 µM 99% | [6]; at 33.0 µM 99% | [6]; at 100.0 µM 98% | [7]; [17] 99% | [7]; [18] 89% | [7]; at 50.0 µM 99.3% | [8]; at 11.0 µM 99% | [8]; at 33.0 µM 98% | [8]; at 100.0 µM 97% | [9]; [17] 99% | [9]; [18] 99% | [9]; at 50.0 µM 99.2% | [10]; [17] 94% | [10]; at 11.0 µM 98% | [10]; at 33.0 µM 98% | [10]; [18] 99% | [10]; at 50.0 µM 99% | [10]; at 100.0 µM 96% | [11]; at 11.0 µM 99% | [11]; at 33.0 µM 99% | [11]; at 100.0 µM 98% | [12]; [17] 98% | [12]; [18] 99% | [12]; at 50.0 µM 99.5% | [13]; at 11.0 µM 99% | [13]; at 33.0 µM 98% | [13]; at 100.0 µM 97%

CCOC(=O)/C(=C\c1ccc(C#N)cc1)C(C)=O
inactive: [1]; at 1.2 µM -15% | [1]; at 3.7 µM 6% | [1]; at 11.0 µM 9% | [2]; at 1.2 µM -8% | [2]; at 3.7 µM 24% | [2]; at 11.0 µM 40% | [3]; at 1.2 µM -23% | [3]; at 3.7 µM -4% | [3]; at 11.0 µM 38% | [4]; at 1.2 µM -9% | [4]; at 3.7 µM 7% | [4]; [17] 36% | [4]; at 11.0 µM 31% | [5]; at 1.2 µM -36% | [5]; at 3.7 µM -27% | [5]; [17] -11% | [5]; at 11.0 µM 13% | [6]; at 1.2 µM -4% | [6]; at 3.7 µM 1% | [6]; at 11.0 µM 15% | [7]; [17] 25% | [8]; at 1.2 µM -20% | [8]; at 3.7 µM -27% | [8]; at 11.0 µM 3% | [9]; [17] 13% | [9]; at 50.0 µM 38.2% | [10]; at 1.2 µM 1% | [10]; at 3.7 µM 3% | [10]; [17] 29% | [10]; at 11.0 µM 58% | [11]; at 1.2 µM -37% | [11]; at 3.7 µM -18% | [11]; at 11.0 µM 18% | [14]; at 1.2 µM 0% | [14]; at 3.7 µM 26% | [14]; at 11.0 µM 69% | [15]; at 1.2 µM -18% | [15]; at 3.7 µM -6% | [15]; at 11.0 µM 25% | [12]; [17] -9% | [13]; at 1.2 µM -30% | [13]; at 3.7 µM 7% | [13]; at 11.0 µM 23%
active: [1]; at 33.0 µM 84% | [1]; at 100.0 µM 98% | [2]; at 33.0 µM 84% | [2]; at 100.0 µM 98% | [3]; at 33.0 µM 95% | [3]; at 100.0 µM 99% | [4]; at 33.0 µM 91% | [4]; [18] 94% | [4]; at 50.0 µM 88.8% | [4]; at 100.0 µM 99% | [5]; at 33.0 µM 92% | [5]; [18] 98% | [5]; at 50.0 µM 81.3% | [5]; at 100.0 µM 98% | [6]; at 33.0 µM 95% | [6]; at 100.0 µM 99% | [7]; [18] 94% | [7]; at 50.0 µM 92% | [8]; at 33.0 µM 87% | [8]; at 100.0 µM 99% | [9]; [18] 94% | [10]; at 33.0 µM 98% | [10]; [18] 99% | [10]; at 50.0 µM 81.2% | [10]; at 100.0 µM 99% | [11]; at 33.0 µM 93% | [11]; at 100.0 µM 99% | [14]; at 33.0 µM 98% | [14]; at 100.0 µM 98% | [15]; at 33.0 µM 93% | [15]; at 100.0 µM 98% | [12]; [18] 97% | [12]; at 50.0 µM 90% | [13]; at 33.0 µM 88% | [13]; at 100.0 µM 98%

Nc1ccc(F)cc1S
inactive: [16]; at 1.2 µM -2% | [16]; at 3.7 µM -15% | [16]; at 11.0 µM -11% | [16]; at 33.0 µM 60% | [3]; at 1.2 µM -15% | [3]; at 3.7 µM -20% | [3]; at 11.0 µM 12% | [4]; at 1.2 µM -23% | [4]; at 3.7 µM -40% | [4]; [17] 16% | [4]; at 11.0 µM -14% | [4]; at 33.0 µM 61% | [4]; at 50.0 µM 51.1% | [5]; at 1.2 µM -16% | [5]; at 3.7 µM -15% | [5]; [17] 9% | [5]; at 11.0 µM 8% | [6]; at 1.2 µM -32% | [6]; at 3.7 µM -18% | [6]; at 11.0 µM -14%
active: [16]; at 100.0 µM 98% | [3]; at 33.0 µM 92% | [3]; at 100.0 µM 98% | [4]; [18] 91% | [4]; at 100.0 µM 98% | [5]; at 33.0 µM 81% | [5]; [18] 99% | [5]; at 50.0 µM 85.8% | [5]; at 100.0 µM 98% | [6]; at 33.0 µM 70%
